Compounds without any hit were thinned out: in the full panel of roughly 83,000, 20% have a hit.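 Single-dose data. Exposure time 48 hours. Values below 10 considered active.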 Unmarked numbers belong to inactive results. Activity calls are given as the source filed them.
Tests used:
Assay in all cases: NCI-60 one-dose screen, 48 h (100 = growth as untreated, 0 = no growth, -100 = all killed)
Conditions in all cases: 10 µM unless noted
NCI-H23 lung = test system: NCI-H23 lung
NCI-H226 lung = test system: NCI-H226 lung
NCI-H322M lung = test system: NCI-H322M lung
HOP-62 NSCLC = test system: HOP-62 NSCLC
NCI-H460 lung = test system: NCI-H460 lung
HOP-92 NSCLC = test system: HOP-92 NSCLC
NCI-H522 lung = test system: NCI-H522 lung
A549/ATCC NSCLC = test system: A549/ATCC NSCLC
786-0 renal = test system: 786-0 renal
COLO 205 colon = test system: COLO 205 colon
DU-145 prostate = test system: DU-145 prostate
K-562 leukemia = test system: K-562 leukemia
MALME-3M melanoma = test system: MALME-3M melanoma
MDA-MB-231 breast = test system: MDA-MB-231 breast
RXF 393 renal = test system: RXF 393 renal
SF-268 CNS = test system: SF-268 CNS
SF-295 CNS = test system: SF-295 CNS
SF-539 CNS = test system: SF-539 CNS
UACC-257 melanoma = test system: UACC-257 melanoma
M14 melanoma = test system: M14 melanoma

| SMILES | growth (NCI-H23 lung) | growth (NCI-H226 lung) | growth (NCI-H322M lung) [%] | growth (HOP-62 NSCLC) | growth (NCI-H460 lung) | growth (HOP-92 NSCLC) | growth (NCI-H522 lung) | growth (A549/ATCC NSCLC) | growth (786-0 renal) | growth (COLO 205 colon) | growth (DU-145 prostate) | growth (K-562 leukemia) | growth (MALME-3M melanoma) | growth (MDA-MB-231 breast) | growth (RXF 393 renal) | growth (SF-268 CNS) | growth (SF-295 CNS) | growth (SF-539 CNS) | growth (UACC-257 melanoma) | growth (M14 melanoma) |
| --- | --- | --- | --- | --- | --- | --- | --- | --- | --- | --- | --- | --- | --- | --- | --- | --- | --- | --- | --- | --- |
| CNCC[C@H](Oc1cccc2ccccc12)c1cccs1 | 80.6% | 96.7% | 98.2 | 128% | 104% | 52.5% | 81.4% | 96.4% | 82.9% | 102% | 115% | 54.7% | 113% | 7.37% (active) | 72.3% | 88.2% | 94.1% | 97.5% | 90.1% | 104% |
| O=c1cc(-c2ccccc2)nc(SCc2nc3cc(Cl)c(Cl)cc3[nH]2)[nH]1 | 90.9% | 101% | 90.7 | 93.2% | 111% | 104% | 85.3% | 114% | 96.7% | 108% | 106% | 88.8% | 103% | 102% | 107% | 101% | 102% | 94.3% | 103% | 104% |
| O=C1OCC2=C1C(c1ccccc1)c1cc3c(cc1N2CCO)OCCO3 (stereo not given) | 30.9% | 15.8% | 48.7 | 27.3% | 5.36% (active) | 44.5% | -47.4% (active) | 23.6% | 20.8% | -47.6% (active) | -9.9% (active) | 10.5% | 67.1% | 14.2% | 10.8% | 32.1% | 0.89% (active) | -22.7% (active) | 47.3% | -21.8% (active) |
| O=[N+]([O-])c1c(O)c(Cl)cc(Cl)c1Cl | 98.7% | 94.4% | 101 | 97.9% | 107% | 83.3% | 94.7% | 93.1% | 99.6% | 116% | 113% | 103% | 96.5% | 103% | 104% | 102% | 97.9% | 109% | 108% | 98.1% |
| COc1cc(O)c2c(=O)c3c(CC=C(C)C)cc(OC)c(O)c3oc2c1 | 41.4% | 78.7% | 38.3 | 25.4% | 12.5% | 80.8% | -12.9% (active) | 35.6% | 36.1% | 112% | 19.5% | 12.2% | 66.9% | 24.3% | 13.7% | 51.9% | 42.2% | 6.54% (active) | 63.1% | 15.6% |
| CC1=C2[C@@H](CC1)[C@]1(C)O[C@@](C3CCNCC3)(C[C@H]1OC(=O)CO)[C@H]2OC(=O)/C=C/c1ccccc1 | 84.9% | 92.3% | 105 | 94.5% | 94.1% | 71.8% | 83.6% | 92.2% | 86.2% | 87.2% | 101% | 62.9% | 81% | 107% | 65.4% | 87.7% | 90.9% | 91.5% | 85% | 83.6% |
| CC1=Nc2cnc(Nc3ccc(N4CCCCC4)cc3)nc2Nc2ccccc21 | 67.1% | 76.6% | 75.7 | 94.4% | 86.8% | 60.9% | 40% | 79.8% | 51.8% | 81.3% | 79.8% | 34.7% | 88.5% | 60.4% | 68% | 91.2% | 83.8% | 79.9% | 93.8% | 71.5% |
| Cc1ccc(C2CC(c3cccc(Nc4ccncc4)c3)=Nc3c(N)nc(N)nc3N2)cc1 (stereo not given) | 56% | 88.9% | 67.4 | 86.4% | 23.1% | 49.8% | 75.7% | 28.3% | 36.4% | 52.3% | 70.9% | 21.3% | 78.7% | 66.1% | 55.6% | 63.1% | 67% | 67.9% | 63.7% | 42.3% |
| O=C1/C(=C/c2c[nH]c(=O)[nH]c2=O)SC(=S)N1Cc1ccccc1 | 96.4% | 102% | 95.1 | 101% | 105% | 98.5% | 90.7% | 101% | 100% | 88.2% | 102% | 101% | 97.6% | 101% | 110% | 95.2% | 102% | 96.9% | 104% | 98.8% |
| CC(C)n1c2ccc(Br)cc2c2c3c(c4c5ccccc5ccc4c21)C(=O)NC3=O | 93.7% | 95.5% | 70.9 | 94.6% | 89.9% | 117% | 71.9% | 98.3% | 101% | 101% | 84.2% | 76.4% | 105% | 110% | 98.5% | 88.7% | 101% | 91.5% | 113% | 92.7% |
| CC(=O)O[C@H]1CC[C@]2(C)[C@H]3CC=C4[C@@H]5CC(C)(C)CC[C@]5(C(=O)N5CCN(CCC#N)CC5)CC[C@@]4(C)[C@]3(C)CC[C@H]2C1(C)C | 45.3% | 48.9% | 53.3 | 41.2% | -1.52% (active) | 56.7% | 38.9% | 25.6% | 47.4% | 21.1% | 57.8% | 10% | 26% | 48.5% | 74.3% | 51.8% | 65.5% | 16.7% | 18.1% | 35.7% |
| CCCCn1c(NC(C)=O)c(S(=O)(=O)c2ccccc2)c2nc3ccccc3nc21 | 94% | 92.5% | 105 | 173% | 110% | 4.95% (active) | 94.9% | 97.1% | 105% | 127% | 104% | 69.3% | 98.9% | 109% | 86.8% | 96.7% | 111% | 97.6% | 99.6% | 106% |
| CN1CCN(c2ccc(NC3=CC(=O)c4ncncc4C3=O)cc2)CC1 | -43.5% (active) | -47.7% (active) | 10.8 | -87.5% (active) | -24.4% (active) | -61.7% (active) | -56.7% (active) | -7.95% (active) | -50.5% (active) | -69.8% (active) | -89.1% (active) | -22.1% (active) | -98.4% (active) | -15.1% (active) | -94.8% (active) | -46.3% (active) | -96.1% (active) | -96.1% (active) | -81.5% (active) | -81.8% (active) |
| Cc1cc(N2CCN(CC(=O)Nc3ccc4c(ccn4Cc4ccccc4)c3)CC2)nc(N2CCOCC2)n1 | 83.8% | 84.3% | 90.4 | 91.1% | 95.2% | 45.4% | 73.8% | 73.6% | 84.6% | 98.2% | 95.4% | 60.5% | 85.7% | 93.4% | 63.9% | 92.9% | 84% | 98.2% | 80.2% | 90.1% |
| N#Cc1c(-c2ccccc2)nc2c(c(-c3ccccc3)nn2-c2ccccc2)c1-c1ccc(N2CCCCC2)cc1 | 93.9% | 89.1% | 97.2 | 95.9% | 103% | 98.7% | 98.6% | 87.9% | 98.5% | 104% | 103% | 92.7% | 98.6% | 97.7% | 115% | 101% | 97.9% | 100% | 93.3% | 90.8% |
| CCOC(=O)C#Cc1c(C(=O)OCC)nnn1[C@@H]1O[C@H](COC)[C@@H](OC)[C@H]1OC | 101% | 82.6% | 92.9 | 97.8% | 109% | 68.5% | -58.7% (active) | 95.9% | 84.2% | -54.7% (active) | 92.6% | 9.33% (active) | 25.8% | 107% | 14% | 106% | 95.1% | 84.7% | 59.3% | 61.8% |

— PubChem BioAssay (NCI)
